Results on seven compounds are retold here after PubChem BioAssay (NCI).

Among the test systems are SK-MEL-2 melanoma; EKVX NSCLC; SN12C renal; UO-31 renal; TK-10 renal; ACHN renal; CAKI-1 renal; CCRF-CEM leukemia; MOLT-4 leukemia; SR leukemia; RPMI-8226 leukemia; OVCAR-8 ovarian; OVCAR-5 ovarian; OVCAR-4 ovarian; SK-OV-3 ovarian; IGROV1 ovarian; OVCAR-3 ovarian; HS 578T breast; NCI/ADR-RES ovarian.
What all share (assay): NCI-60 one-dose screen, 48 h (100 = growth as untreated, 0 = no growth, -100 = all killed)
Holding throughout (settings): 10 µM unless noted

The panel holds about 83,000 compounds, 20% with a hit somewhere; the sample as a whole holds those more often.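 In brief: 96-well plates, 48 h treatment, single concentration, percent growth endpoint.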 A number with no mark means an inactive call. Calls of active or inactive are those of the source. The calls were made as follows: active = growth percent below 10; inactive = the rest.

For `FC(F)(F)c1[nH]ncc1-c1nc2ccc3n[nH]c(C#Cc4cccnc4)c3c2c2c1CCCC2`, the growth is 65.8% in the experiment with SK-MEL-2 melanoma; 30.1% with EKVX NSCLC; 37.9% with SN12C renal; 19.8% in the experiment with UO-31 renal; 46.4% in the experiment on TK-10 renal; 22.6% in the experiment with ACHN renal. For the same compound, the growth with CAKI-1 renal is -7% (active); in the experiment with CCRF-CEM leukemia, 25.2%; with MOLT-4 leukemia, 14.9%; in the experiment with SR leukemia, 14.2%; with RPMI-8226 leukemia, 47.7%; in the experiment on OVCAR-8 ovarian, 45.5%. Besides, the growth in the experiment with OVCAR-5 ovarian is 67.3%; in the experiment on OVCAR-4 ovarian, 80.5%; with SK-OV-3 ovarian, 27.8%; with IGROV1 ovarian, 17.8%; in the experiment with OVCAR-3 ovarian, 54.2%; in the experiment with HS 578T breast, 13.8%. Moreover, the growth with NCI/ADR-RES ovarian is 72.1%.
For `COC(=O)[C@@H]1CCCN1C(=O)[C@@H]1CCCN1C(=O)[C@H](Cc1ccccc1)NC(=S)Nc1cc(C(F)(F)F)cc(C(F)(F)F)c1`, the growth in the experiment on SK-MEL-2 melanoma is -21.9% (active); in the experiment with EKVX NSCLC, 75.7%; in the experiment with SN12C renal it was 95%; in the experiment on UO-31 renal it was 75.5%; in the experiment with TK-10 renal it was 85.1%; in the experiment with ACHN renal it was 72.2%. Also, the growth with CAKI-1 renal was 72.3%; in the experiment with CCRF-CEM leukemia it was 53.4%; in the experiment on MOLT-4 leukemia, 50.1%; with SR leukemia, 80.9%; in the experiment on RPMI-8226 leukemia it was 43.9%; with OVCAR-8 ovarian it was 41.6%. In addition, the growth in the experiment on OVCAR-5 ovarian is 88.4%; in the experiment on OVCAR-4 ovarian it was 77.9%; in the experiment on SK-OV-3 ovarian, 98.1%; in the experiment with IGROV1 ovarian it was 108%; in the experiment on OVCAR-3 ovarian it was 24.6%; in the experiment on HS 578T breast, 83.7%. Also, in the experiment on NCI/ADR-RES ovarian, the growth was 67.4%.
Regarding `CCCCn1c(-c2ccc(C(=O)O/N=C(\N)c3ccc4c(c3)OCO4)cc2)nc(-c2ccccc2)c1-c1ccccc1`, the growth in the experiment on SK-MEL-2 melanoma was 84.9%; in the experiment on EKVX NSCLC, 51.8%; in the experiment with SN12C renal it was 39.3%; in the experiment on UO-31 renal it was -62.3% (active); in the experiment with TK-10 renal, 37.1%; in the experiment on ACHN renal it was -85.8% (active). The growth in the experiment with CAKI-1 renal is 11.5%; with CCRF-CEM leukemia it was -30% (active); in the experiment on MOLT-4 leukemia it was 7.23% (active); in the experiment with SR leukemia, -29.2% (active); in the experiment with RPMI-8226 leukemia, 29.6%; in the experiment on OVCAR-8 ovarian it was 44.5%. Besides, the growth with OVCAR-5 ovarian is 54.1%; in the experiment with OVCAR-4 ovarian it was 40.1%; with SK-OV-3 ovarian, 89.5%; with IGROV1 ovarian it was -68.5% (active); in the experiment with OVCAR-3 ovarian, 38.5%; in the experiment on HS 578T breast, 41.1%. Further, the growth in the experiment with NCI/ADR-RES ovarian was 18.6%.
Take `CCOc1cc2ncc(C#N)c(Nc3ccc(OCc4cccc(F)c4)c(Cl)c3)c2cc1NC(=O)CC1CCSS1` (stereo not drawn): the growth was 25.9% with SK-MEL-2 melanoma; 27.3% in the experiment with EKVX NSCLC; 46% in the experiment with SN12C renal; 39.3% in the experiment with UO-31 renal; 38.6% in the experiment on TK-10 renal; 59.7% in the experiment with ACHN renal. Moreover, the growth in the experiment with CAKI-1 renal is 43%; with CCRF-CEM leukemia it was 9.64% (active); in the experiment on MOLT-4 leukemia it was -25.2% (active); in the experiment with SR leukemia, -9.65% (active); with RPMI-8226 leukemia, 62.4%; in the experiment with OVCAR-8 ovarian, 44.2%. Moreover, the growth in the experiment on OVCAR-5 ovarian is 84.1%; with OVCAR-4 ovarian, -33.3% (active); in the experiment on SK-OV-3 ovarian, -93.6% (active); in the experiment with IGROV1 ovarian, -2.65% (active); in the experiment with OVCAR-3 ovarian, 37.3%; in the experiment on HS 578T breast it was 55.9%. Also, the growth in the experiment on NCI/ADR-RES ovarian is 78.9%.
On to `O=C(/C=C/C=C/c1ccc2c(c1)OCO2)N/N=C\c1ccc(O)cc1O`, for which the growth with SK-MEL-2 melanoma was 52.8%; in the experiment on EKVX NSCLC it was 20.2%; in the experiment on SN12C renal, 32.8%; with UO-31 renal, 11.4%; in the experiment with TK-10 renal it was 31%; in the experiment with ACHN renal, 14.4%. Moreover, the growth with CAKI-1 renal was 9.65% (active); in the experiment with CCRF-CEM leukemia, 18%; in the experiment on MOLT-4 leukemia it was 13.3%; with SR leukemia, 21.3%; with RPMI-8226 leukemia, 47.7%; in the experiment on OVCAR-8 ovarian it was 22.8%. Besides, the growth with OVCAR-5 ovarian is 42.5%; in the experiment with OVCAR-4 ovarian it was 9.43% (active); in the experiment on SK-OV-3 ovarian, 27%; with IGROV1 ovarian, 28.9%; with OVCAR-3 ovarian, 9.27% (active); with HS 578T breast, 70.2%. Besides, in the experiment on NCI/ADR-RES ovarian, the growth is 5.15% (active).
For the compound `CC(C)(C)c1cc(/C=N\NC(=O)/C=C/C=C/c2ccc3c(c2)OCO3)c(O)c(C(C)(C)C)c1`, the growth in the experiment with SK-MEL-2 melanoma was 89%; with EKVX NSCLC it was 75%; with SN12C renal, 87.6%; with UO-31 renal, 55.1%; in the experiment on TK-10 renal it was 96%; in the experiment with ACHN renal it was 75.9%. In addition, the growth with CAKI-1 renal was 71.9%; in the experiment with CCRF-CEM leukemia it was 55.7%; with MOLT-4 leukemia it was 74.7%; with SR leukemia, 6.69% (active); in the experiment on RPMI-8226 leukemia it was 80.6%; with OVCAR-8 ovarian it was 75.3%. Further, the growth is 89.3% with OVCAR-5 ovarian; 34.8% with OVCAR-4 ovarian; 100% in the experiment on SK-OV-3 ovarian; 70.3% in the experiment on IGROV1 ovarian; 75.6% in the experiment on OVCAR-3 ovarian; 13.6% in the experiment with HS 578T breast. Moreover, the growth with NCI/ADR-RES ovarian was 66.1%.
As for `CC[C@]1(O)C[C@@H]2CN(CCc3c([nH]c4ccccc34)[C@@](C(=O)OC)(c3cc4c(cc3OC)N(C)[C@H]3[C@@](O)(C(N)=O)[C@H](O)[C@]5(CC)[C@@H]6C[C@@H]6CN6CC[C@]43[C@@H]65)C2)C1`, the growth with SK-MEL-2 melanoma is 22.4%; with EKVX NSCLC, 41.1%; in the experiment with SN12C renal it was 27.6%; in the experiment with UO-31 renal, 50%; in the experiment on TK-10 renal, 53.5%; with ACHN renal it was 33%. For the same compound, the growth in the experiment on CAKI-1 renal is 32.8%; with CCRF-CEM leukemia it was 17.7%; in the experiment on MOLT-4 leukemia, 17.1%; in the experiment with SR leukemia, 12.1%; with RPMI-8226 leukemia, 13.8%; in the experiment on OVCAR-8 ovarian, 15.9%. The growth in the experiment on OVCAR-5 ovarian is 52.2%; in the experiment with OVCAR-4 ovarian, 52%; in the experiment on SK-OV-3 ovarian, 14.8%; with IGROV1 ovarian it was 36.5%; in the experiment on OVCAR-3 ovarian, 6.81% (active); in the experiment with HS 578T breast it was 30.2%. The growth with NCI/ADR-RES ovarian was 9.52% (active).
